Results reported in PubChem BioAssay.

assay: binders from COS7 lysate, DM2A8 probe, primary screen, torsin A project, cell lysate, small-molecule microarray, fluorescence 635/667 (AID 1065); conditions: higher = more signal, COS7 lysate expressing mutant human TOR1A

Row | SMILES | composite z-score
1 | C[C@]1(C(=O)NCCN2CCOCC2)c2ccccc2C(=O)N(Cc2ccc(OC(F)(F)F)cc2)[C@H]1c1ccc(CO)cc1 | 0.317
2 | [N-]=[N+]=Nc1ccccc1[C@@H]1OC(c2ccc(OCCCO)cc2)=N[C@]1(CCS(=O)(=O)c1ccccc1)C(=O)NCCN1CCOCC1 | 1.88
3 | CC(C)CN1C(=O)[C@@]2(Cc3ccccc31)c1ccccc1C(=O)N(Cc1ccccc1C(F)(F)F)[C@H]2c1ccc(CO)cc1 | -0.0077
4 | C=CC[C@]1(C(=O)N(C)C)N=C(c2ccc(OCCCO)cc2)O[C@H]1c1ccccc1N=[N+]=[N-] | -0.113
5 | COc1cc2c(cc1OC)CN(C(=O)[C@H]1[C@@H]3C(=O)O[C@@H](c4ccccc4)[C@@H](c4ccccc4)N3[C@@H](c3ccc(OCCO)cc3)[C@]13C(=O)Nc1ccc(C#CC4(O)CCCCCC4)cc13)CC2 | 0.774
6 | COCCCNC(=O)[C@@H]1c2ccccc2C(=O)N(Cc2ccccc2C(F)(F)F)[C@H]1c1ccc(CO)cc1 | 0.054
7 | C=CC[C@]12N=C(c3ccc(OCCCO)cc3)O[C@H]1c1ccccc1N(C)C2=O | 0.541
8 | CCCC[C@@H]1C[C@H]1[C@@H](NC(=O)c1cccnc1)c1ccc(-c2ccccc2)cc1 | -0.242
9 | C[C@@H]1ON(c2ccc(C(=O)OC(C)(C)C)cc2)[C@H](c2ccc(Br)cc2)[C@H]1C(=O)N1C(=O)OC[C@H]1Cc1ccccc1 | 0.155
10 | CC(C)CCC[C@@H](C)[C@H]1CC[C@@]2(C)C3=C(CC[C@]12C)[C@@]1(C)CC[C@H](OC(=O)c2ccc(Br)cc2)C(C)(C)C1CC3 (stereo partly specified) | 0.193
11 | COc1cc2c(cc1O)C(C)N(Cc1cc3c(cc1Br)OCO3)CC2 (stereo unspecified) | -0.192
12 | COc1c(C)cc(-c2cc3c(c(Cc4ccccc4)n2)[Si](C(C)C)(C(C)C)OC3)cc1C | 0.0413
13 | CN(C)CCCN1C(=O)[C@@]2(c3ccc([N+](=O)[O-])cc3)CC(=O)N(CC34CC5CC(CC(C5)C3)C4)[C@@H]2c2ccc(CO)cc21 | -0.429
14 | CO[C@H]1O[C@H](CO)[C@@H](OC(=O)Nc2ccc(C(F)(F)F)cc2)[C@H](OC(=O)Nc2ccc3c(c2)OCO3)[C@H]1OC(=O)Nc1ccc2c(c1)OCO2 | 1.15
15 | NC(=O)NCC#Cc1ccc2c(c1)[C@]1(C(=O)N2)[C@H](C(=O)Nc2nc3ccccc3s2)[C@H]2C(=O)O[C@H](c3ccccc3)[C@H](c3ccccc3)N2[C@@H]1c1ccc(O)cc1 | 0.544
16 | COCCOC(=O)N1C(=O)[C@@]2(c3cc(C#CC4(O)CCCCCC4)ccc31)[C@H](C(=O)N1CCCCCCC1)[C@H]1C(=O)O[C@H](c3ccccc3)[C@H](c3ccccc3)N1[C@@H]2c1ccc(OCCO)cc1 | 1.62
17 | COC(=O)[C@@]1(Cc2ccccc2)[C@H]2c3cc(C(=O)N4CCCC4)[nH]c3C[C@H]2CN1C(=O)c1ccccc1 | 0.065
18 | CCOC(=O)[C@H]1C/C=C/C[C@H](C(=O)OCC)C(=O)O[C@H]2[C@@H](OC)O[C@H](CO)[C@@H](OC(=O)CCc3ccccc3)[C@@H]2OC1=O | -0.267

Row | SMILES | composite z-score
19 | Cc1ccc(F)cc1S(=O)(=O)N[C@@H]1CCN(Cc2ccc(OC(C)C)cc2)C1 | 0.571
20 | COCCOC(=O)N1C(=O)[C@@]2(c3cc(C#CC4=CCCCC4)ccc31)[C@H](C(=O)N1CCN(c3ncccn3)CC1)[C@H]1C(=O)O[C@H](c3ccccc3)[C@H](c3ccccc3)N1[C@@H]2c1ccc(O)cc1 | 0.181
21 | COC(=O)C1(Cc2ccccc2)C=C2C(=C(C(C)C)C(=O)C2C)CN1 (stereo unspecified) | 1.26
22 | O=C1O[C@H](c2ccccc2)[C@H](c2ccccc2)N2[C@H]1[C@@H](C(=O)O)[C@]1(C(=O)Nc3ccccc31)[C@H]2c1ccc(O)cc1 | -0.122
23 | COc1ccc(NC(=O)O[C@H]2[C@H](OC(=O)Nc3ccc4c(c3)OCO4)[C@@H](OC(=O)Nc3ccc4c(c3)OCO4)[C@@H](OC)O[C@@H]2CO)cc1 | -0.0536
24 | COc1c(C)cc(-c2cc3c(c(-c4ccccc4)n2)[Si](C(C)C)(C(C)C)OC3)cc1C | -0.0385
25 | C[C@@H](OCc1ccccc1)C1NC(=O)[C@@]23C(=O)N[C@@H](Cc4ccccc4)C2[C@H](C)[C@@]2(C)O[C@H]2C3/C=C/C/C=C\CNC(=O)CNC1=O (stereo partly specified) | 0.667
26 | COc1ccc([Si](C)(C)[C@@H]2[C@@H](CC(=O)N3CCC[C@H]3CO)O[C@]3(C(=O)N(Cc4ccc(N5C(=O)c6cccc7cccc5c67)cc4)c4ccccc43)[C@H]2C)cc1 | 0.847
27 | CC1CC/C=C\[C@H]2OC34C=CCN(c5ccc6ccccc6c5)C(=O)[C@H]3N(C(CO)C(C)C)C(=O)[C@@H]4C2C(=O)O1 (stereo partly specified) | -0.0684
28 | COCCOC(=O)N1C(=O)[C@@]2(c3cc(C#CCC(C(=O)OC)C(=O)OC)ccc31)[C@H](c1ccc(OCCO)cc1)N1[C@H](c3ccccc3)[C@H](c3ccccc3)OC(=O)[C@H]1[C@@H]2C(=O)N1CCN(c2ncccn2)CC1 | 1.32
29 | CCOC(=O)[C@H]1C/C=C/C[C@H](C(=O)OCC)C(=O)O[C@H]2[C@@H](OC)O[C@H](CO)[C@@H](OC(=O)Nc3ccc(OC)cc3)[C@@H]2OC1=O | 0.753
30 | O=C1O[C@@H](c2ccccc2)[C@@H](c2ccccc2)N2[C@@H](c3ccc(O)cc3)[C@]3(C(=O)Nc4ccc(C#CC5=CCCCC5)cc43)[C@@H](C(=O)N3CCN(c4ncccn4)CC3)[C@H]12 | 0.892
31 | CCCCN1CC=CC23O[C@@H]4/C=C\CCC(C)OC(=O)C4[C@H]2C(=O)N(CCCCCCO)[C@@H]3C1=O (stereo partly specified) | 0.345
32 | CCOC(=O)C[C@H]1[C@H](OC(=O)c2ccc(-c3ccccc3)cc2)[C@@H](NC(=O)c2ccc3ccccc3n2)c2cc(OCCCO)ccc2N1C(=O)c1ccccc1 | 0.482
33 | COc1ccc(NN2C(C(O)c3ccccn3)C=CC3C(=O)N(C4CCCCC4)C(=O)C32)cc1 (stereo unspecified) | -0.287
34 | COc1cc(OC)c(C(O)C2C=CC3C(=O)N(c4ccccc4)C(=O)C3N2Nc2ccc(C#N)cc2)cc1Br (stereo unspecified) | -0.223
35 | COc1ccc([Si](C)(C)[C@H]2[C@H](CCn3cc([C@H](O)c4ccccc4)nn3)O[C@@]3(C(=O)N(Cc4ccc(N5CCOC5=O)cc4)c4ccccc43)[C@@H]2C)cc1 | -0.437
36 | CCCCC(CC)C(O)C1C=CC2C(=O)N(c3ccccc3)C(=O)C2N1Nc1ccc([N+](=O)[O-])cc1 (stereo unspecified) | 0.153
